Assay results: PubChem BioAssay (Tox21)
Calls of active or inactive are those of the source. Calls follow the shape of the dose curve; as a rule, active = well fitted curve in the direction sought with a large enough effect in the repeat runs; inconclusive = weak or mixed curves; inactive = flat fitted curve, though single readings scatter.

Assay: qHTS assay to test for compound auto fluorescence at 535 nm (green) in HepG2 cell free culture (AID 720686)
Settings: Cell-free medium, green autofluorescence 485/535 nm; series mostly up to 91.3 µM
For COC(=O)NC(=S)Nc1ccccc1NC(=S)NC(=O)OC, the outcome was “inactive”. With CCCCCOC(=O)c1ccccc1C(=O)OCCCCC the outcome was “inactive”. In the case of CC(C)OC(=O)Nc1ccccc1, the outcome is reported as “inactive”. With C#CC(C)(C)NC(=O)c1cc(Cl)cc(Cl)c1 the outcome was “inactive”. In the case of CC(C)C1(C)N=C(c2nc3ccccc3cc2C(=O)O)NC1=O (centres undefined), the outcome is reported as “inactive”. For Clc1ccc(Cl)cc1, the outcome was “inactive”. In the case of C=C(C)CCl, the outcome is reported as “inactive”. In the case of CC(C)(Cl)Cl, the outcome is reported as “inactive”. In the case of O=S(=O)(c1ccc(O)cc1)c1ccc(O)cc1, the outcome is reported as “inactive”. For Oc1ccccc1Cl, the outcome was “inactive”. With O=NN1CCCCCCC1 the outcome was “inactive”. For Cc1cc(-c2cc(C)c(N)c(C)c2)cc(C)c1N, the outcome was “inactive”. With CN(C)N=O the outcome was “inactive”. With CCCC1COC(Cn2cncn2)(c2ccc(Cl)cc2Cl)O1 (centres undefined) the outcome was “inactive”. With BrCCBr the outcome was “inactive”. For Nc1ccc(Cc2ccc(N)cc2)cc1, the outcome was “inactive”. For CCCCCCCCCCCC#N, the outcome was “inactive”. In the case of COP(N)(=O)SC (centres undefined), the outcome is reported as “inactive”. In the case of CCC12COCN1COC2, the outcome is reported as “inactive”. For O=[N+]([O-])c1ccc([As](=O)(O)O)cc1, the outcome was “inactive”. In the case of CC(C)(C)C(O)(CCc1ccc(Cl)cc1)Cn1cncn1 (centres undefined), the outcome is reported as “inactive”. For O=C(O)c1ccccn1, the outcome was “inactive”. In the case of Cn1cc(-c2ccccc2)c(=O)c(-c2cccc(C(F)(F)F)c2)c1, the outcome is reported as “inactive”. With CC(NC(C)(C)C)C(=O)c1cccc(Cl)c1 (centres undefined) the outcome was “inactive”. With CN=C=S the outcome was “inactive”. In the case of CCN(CC)c1ccccc1, the outcome is reported as “inactive”. For c1cc2c3c(cccc3c1)CC2, the outcome was “inactive”. In the case of CCC[N+](=O)[O-], the outcome is reported as “inactive”. For CCOP(=S)(OCC)SCCSCC, the outcome was “inactive”. In the case of CCN(CC)CCO, the outcome is reported as “inactive”. In the case of CCCN(CCC)N=O, the outcome is reported as “inactive”. In the case of c1ccc(OP(Oc2ccccc2)Oc2ccccc2)cc1, the outcome is reported as “inactive”. For c1ccc(-c2ccccc2)cc1, the outcome was “inactive”. For Nc1ccccc1C(=O)O, the outcome was “inactive”. In the case of CCOP(OCC)OCC, the outcome is reported as “inactive”. With ClCc1cccnc1 the outcome was “inactive”. For NCC(O)c1ccc(O)cc1 (centres undefined), the outcome was “inactive”.

Assay: qHTS assay to test for compound auto fluorescence at 460 nm (blue) in HepG2 cells (AID 720687)
Settings: autofluorescence 405/460 nm, 1 h; series mostly up to 91.3 µM
How it was run: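 Blue-channel autofluorescence (Ex/Em 405/460 nm, triamterene-equivalent) was measured after 1 hr compound exposure at 37 C, 5% CO2. Cells were HepG2, plated overnight at 37 C in MEM plus 10% FBS.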
In the case of COC(=O)NC(=S)Nc1ccccc1NC(=S)NC(=O)OC, the outcome is reported as “inactive”. With CCCCCOC(=O)c1ccccc1C(=O)OCCCCC the outcome was “inactive”. In the case of CC(C)OC(=O)Nc1ccccc1, the outcome is reported as “inactive”. For C#CC(C)(C)NC(=O)c1cc(Cl)cc(Cl)c1, the outcome was “inactive”. For CC(C)C1(C)N=C(c2nc3ccccc3cc2C(=O)O)NC1=O (centres undefined), the outcome was “inactive”. For Clc1ccc(Cl)cc1, the outcome was “inactive”. With C=C(C)CCl the outcome was “inactive”. For CC(C)(Cl)Cl, the outcome was “inactive”. With O=S(=O)(c1ccc(O)cc1)c1ccc(O)cc1 the outcome was “inactive”. In the case of Oc1ccccc1Cl, the outcome is reported as “inactive”. For O=NN1CCCCCCC1, the outcome was “inactive”. For Cc1cc(-c2cc(C)c(N)c(C)c2)cc(C)c1N, the outcome was “inactive”. With CN(C)N=O the outcome was “inactive”. With CCCC1COC(Cn2cncn2)(c2ccc(Cl)cc2Cl)O1 (centres undefined) the outcome was “inactive”. In the case of BrCCBr, the outcome is reported as “inactive”. For Nc1ccc(Cc2ccc(N)cc2)cc1, the outcome was “inactive”. With CCCCCCCCCCCC#N the outcome was “inactive”. With COP(N)(=O)SC (centres undefined) the outcome was “inactive”. For CCC12COCN1COC2, the outcome was “inactive”. In the case of O=[N+]([O-])c1ccc([As](=O)(O)O)cc1, the outcome is reported as “inactive”. In the case of CC(C)(C)C(O)(CCc1ccc(Cl)cc1)Cn1cncn1 (centres undefined), the outcome is reported as “inactive”. For O=C(O)c1ccccn1, the outcome was “inactive”. For Cn1cc(-c2ccccc2)c(=O)c(-c2cccc(C(F)(F)F)c2)c1, the outcome was “inactive”. For CC(NC(C)(C)C)C(=O)c1cccc(Cl)c1 (centres undefined), the outcome was “inactive”. For CN=C=S, the outcome was “inactive”. With CCN(CC)c1ccccc1 the outcome was “inactive”. In the case of c1cc2c3c(cccc3c1)CC2, the outcome is reported as “inactive”. For CCC[N+](=O)[O-], the outcome was “inactive”. For CCOP(=S)(OCC)SCCSCC, the outcome was “inactive”. For CCN(CC)CCO, the outcome was “inactive”. With CCCN(CCC)N=O the outcome was “inactive”. With c1ccc(OP(Oc2ccccc2)Oc2ccccc2)cc1 the outcome was “inactive”. In the case of c1ccc(-c2ccccc2)cc1, the outcome is reported as “inactive”. For Nc1ccccc1C(=O)O, the outcome was “inactive”. For CCOP(OCC)OCC, the outcome was “inactive”. For ClCc1cccnc1, the outcome was “inactive”. With NCC(O)c1ccc(O)cc1 (centres undefined) the outcome was “inactive”.
